VACV mCherry inh: inhibitors of vaccinia virus infection (mCherry reporter signal); AID 720579; Potency, µM (highest dose often 36.5 µM), for inactives: at the top dose activity change, negative = inhibition, actives largely listed as inhibitors; 310,000 tested, 0.63% active; Vaccinia virus mCherry reporter infection, fluorescence; calls by dose curve; tested in A549 cells; also: potency is read from the fitted curve at half-maximal effect; nearly all actives have a fitted effect of over 35% in size
HCMV antiviral: blocks human cytomegalovirus replication; HFF cells, HCMV-luciferase reporter, 72 h; hits give low values; activity change, negative = inhibition, % at 57.5 µM; 410,000 tested, 4.5% active; AID 1259415; in the data active = activity change below about -60%; inconclusive = no clear call, values can overlap the other calls; inactive = above about -39%
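Inhibition of viral replication was scored as loss of reporter luminescence in HFFs infected with HCMV-luciferase (MOI 1 PFU/cell) for 72 h; compounds tested at 2 doses, normalized to buffer and Salinomycin controls.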
HCV inh: inhibitors of hepatitis C virus infection | Huh7.5.1 HCVcc-Cre infection, luciferase reporter, 44 h | 340,000 tested, 3.4% active | Potency, µM (doses to about 41.8 µM), without a hit: at the highest dose activity change, negative = inhibition, hits mostly inhibitors | AID 651820; active = well fitted inhibition curve with a large enough effect; inconclusive = small, poorly fitted or top-dose-only effect, or another doubt; inactive = no such curve, though single readings can be large or run the other way; also: potency is read from the fitted curve at half-maximal effect
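Infectious HCV cell culture screen: compound-treated cells (1,000/well, pre-plated 4 h) are infected with HCVcc-Cre at roughly 0.5 moi and grown 44 h. Infection is quantified by luciferase signal after 15 min substrate incubation at room temperature.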
Lassa entry inh: blocks Lassa virus binding to or entry into cells. 300,000 tested, 1.2% active. Potency, µM (highest dose often 37.9 µM), for the others: at the highest dose activity change, negative = inhibition, hits mostly inhibitors. Lassa virus pseudotype entry inhibition, cell reporter; calls by dose curve; tested in HEK293 cells; also: potency is read from the fitted curve at half-maximal effect; nearly all actives have a fitted effect of over 50% in size
VACV Venus inh: inhibitors of vaccinia virus (Venus reporter). Vaccinia virus Venus reporter expression, fluorescence. Potency, µM (doses to about 36.5 µM), inactives show at the highest dose activity change, negative = inhibition, most hits filed as inhibitors. 330,000 tested, 0.46% active. AID 720580; calls by dose curve; tested in A549 cells; also: potency is read from the fitted curve at half-maximal effect; nearly all actives have a fitted effect of over 30% in size
Marburg entry inh: inhibitors of Marburg virus binding or cell entry; AID 540276; 300,000 tested, 1.8% active; Potency, µM (highest dose often 37.8 µM), without a hit: at the highest dose activity change, negative = inhibition, most hits filed as inhibitors; Marburg virus pseudotyped entry inhibition, cell reporter; calls by dose curve; tested in HEK293 cells; also: potency is read from the fitted curve at half-maximal effect
Active calls of the source: *; i = inactive; ? = inconclusive; . = no result given; ! = not confirmed by another sample; [ ] = another dose, or the depositor's remark. Only some compounds are listed: those with a hit (about 7.8% of all), similar ones and a draw of the others. % is scaled to controls: 0 for no effect and ±100 for the full control effect.

SMILES	VACV mCherry inh	HCMV antiviral	HCV inh	Lassa entry inh	VACV Venus inh	Marburg entry inh
O=CC(=O)c1ccc(F)cc1	-15%	.	.	.	-7%	.
c1cncc(-c2nc(NCc3ccc4c(c3)OCO4)c3ccccc3n2)c1	.	0	11µM*	.	.	.
Cc1nc2nc(SCC(=O)NCc3ccccc3)nn2c(C)c1Cc1ccccc1Cl	-4%	-21	.	-5%[46.1 µM]	-12%	29%[46.1 µM]
CCCn1c(=N)n(CC(=O)c2ccc(Cl)cc2)c2ccccc21	?	-83*	13µM*	?	-15%	?
Cc1cc(C)nc(N(C#N)CCOc2ccccc2)n1	-18%	16	?	-1%	-16%	?
Cc1ccc(S(=O)(=O)CC(=O)N2CCN(c3nc4c(F)cccc4s3)CC2)cc1	-5%	28	.	0%[46.1 µM]	-19%	.
COc1ccc2c(c1)CCc1cnc(-n3ncc(C(=O)N4CCN(CCO)CC4)c3C3CC3)nc1-2	-17%	.	.	.	-6%	.
COc1ccc(OC)c2sc(N3CCCCC3)nc12	.	8	13µM*	-18%	.	-16%
Cn1c(=O)c2nc(SCC(=O)Nc3cc(Cl)cc(Cl)c3)n(C)c2n(C)c1=O	-15%	-8	.	27%[46.1 µM]	-16%	.
Cc1ccc(CNC(=O)CSc2c(C(C)C)cnc3c2c(=O)n(C)c(=O)n3C)cc1	-12%	-39	.	-9%[46.1 µM]	-18%	.
COc1ccc(-c2nc(CSc3nc4ncccc4[nH]3)c(C)o2)cc1OC	-9%	26	.	29%[46.1 µM]	-4%	.
O=C(NC1CCCCCCC1)c1cc(F)c(F)cc1Cl	.	-61*	18%	.	.	.
NNC(=O)Cn1c2c(c3c1CCCC3)CCCC2	.	.	.	.	.	1%[46.1 µM]
CN(Cc1c(C(=O)N/N=C/c2ccccc2O)nnn1-c1nonc1N)C1CCCCC1	?	-98*	.	.	?	.
CCC/C=C/c1ccc(CN2C(CC(C)C)C(=O)N(Cc3cn(CCOCOC)nn3)CCS2(=O)=O)cc1 (stereo not given)	-7%	6	.	.	-18%	.
CC(C)CN(CC(C)C)C(=O)c1cc(S(=O)(=O)N2CCCCC2)c[nH]1	.	?	2%	.	.	.
CN1CCc2c(c3ccccc3n2Cc2ccccc2)C1	28µM*!	-38	-28%	.	13µM*!	.
Cc1cc(C)cc(NC(=O)CN(c2cc(C(F)(F)F)ccc2Cl)S(=O)(=O)c2ccccc2)c1	5%	2	.	-5%[46.1 µM]	-6%	2%[46.1 µM]
COc1ccc(/C=N/NC(=O)c2cccc(Br)c2)cc1Cn1cc(Cl)cn1	?	-14	?	?	?	7.1µM*
CC(NNC(=S)N1CCN(c2ccccn2)CC1)c1nccc2ccccc12 (stereo not given)	?	-98*	?	?	?	?
Cc1cccc(CSc2cccc3cccnc23)c1	?	-108*	19%	1%	?	?
CCOc1ccc(S(=O)(=O)N2CCN(C(=O)c3ccc(Cl)c(S(=O)(=O)N4CCOCC4)c3)CC2)cc1	.	-60*	7%	.	.	.
C=C(CCN1C=C(C(C)=O)C(c2ccccc2)NC1=O)c1ccc(OC)cc1 (stereo not given)	.	.	.	.	.	12%[14.2 µM]
NC(=O)c1ccccc1N/C=C/C(=O)c1ccc(Cl)cc1Cl	-33%	43	-3%	?	-21%	5.6µM*
Cc1c(C2=CCN(S(=O)(=O)c3cccc(Cl)c3)CC2)c2ccccc2n1CC(=O)N1CCCC1	-12%	-35	.	-1%[46.1 µM]	2%	20%[46.1 µM]
SMILES	VACV mCherry inh	HCMV antiviral	HCV inh	Lassa entry inh	VACV Venus inh	Marburg entry inh
C=CCN1C(=O)c2ccccc2NC1c1ccc(Br)s1 (stereo not given)	?	?	8%	21%[46.1 µM]	-3%	-4%[46.1 µM]
Cc1oc(-c2ccccc2NC(=O)C2CCC2)nc1CNC(=O)c1ccccn1	-5%	.	.	.	-1%	.
Cc1ccc(C)c(N2CCN(C(=O)C3CCN(S(=O)(=O)c4c(C)noc4C)CC3)CC2)c1	.	-68*	?	.	.	2%
NC(=S)N=Nc1c(O)n(CCCl)c2ccc(Cl)cc12	2.2µM*	120	?	?	?	?
Nc1cc(-c2ccccc2)nn1S(=O)(=O)c1ccc(F)cc1	10µM*	?	10µM*	.	?	.
COc1ccccc1NC(=S)N1CCN(C/C=C/c2ccccc2)CC1	-9%	-72*	5%	3%	-18%	1%
c1ccc(Nc2nc(-c3ccncc3)cs2)cc1	.	177	?	?	-28%	?
CCN(CC)CCNC(=O)c1nn(-c2ccc(Cl)cc2)c2c1CCc1cc(OC)ccc1-2	?	-25	?	?	13µM*	?
COc1ccc(OC)c(-c2csc(NC(=O)CSCc3c(C)noc3C)n2)c1	i	-39	11µM*	?	-12%	?
O=C(NCc1ccccc1)c1c(Cl)nc(Cl)c(Cl)c1Cl	-9%	-84*	13µM*	-26%	?	?
CC(C)c1ccc(CN2CCN(C(=O)CSc3nnnn3C3CC3)CC2)cc1	.	-90*	5.6µM*	.	.	.
O=C1[C@H]2[C@H]3[C@H](O)[C@H](O)C/C(=N/OCc4ccccc4)[C@@H]3CC[C@@H]2C(=O)N1C[C@@H]1CCCO1	.	.	.	.	.	6%[14.2 µM]
COc1nc(-c2ccccc2)ccc1-c1noc(-c2cccnc2)n1	.	-104*	27%	32%	.	0%
CCn1ccc2cc(S(=O)(=O)N3CCCN(C(=O)Nc4ccc(C)cc4Cl)CC3)ccc21	-7%	-26	.	?	1%	.
O=C(N/N=C(\Cc1ncc[nH]1)c1ccccc1)c1ccccc1	.	-78*	.	.	.	.
Cc1cccn2c(=O)c3cc(C#N)c(=O)n(-c4nnc(SCc5ccc(Cl)cc5)s4)c3nc12	-12%	?	.	-22%[46.1 µM]	0%	?
OC(CNCc1ccco1)Cn1c2ccccc2c2ccccc21 (stereo not given)	.	56	?	?	.	16µM*
N#C/C(=C\c1ccco1)C(=O)NCc1ccccc1	.	.	-2%	.	.	.
COC(=O)c1scc(-c2ccc(C)cc2)c1S(=O)(=O)Nc1c(C)cc(C)cc1C	-4%	19	.	-3%[46.1 µM]	4%	.
Cc1ccc(S(=O)(=O)Nc2ccc(O)c(Sc3ncn[nH]3)c2)cc1	?	-3	13%	18%[46.1 µM]	-7%	11%

Bioassay records from PubChem.
